# Assay outcomes (PubChem)
# HTT-AS act = Primary qHTS for Identification of Small Molecule Activators of Huntingtin-Antisense Promoter Activity; HEK293 HTT-AS promoter firefly luciferase reporter, 24 h; response scale: percent change from vehicle, -100% = no light; Potency, µM (titrated, usually from 57.5 µM), for inactives: at the top dose activity change, positive = activation, usual class: activators; 48,000 tested, 0.24% active; AID 1508624, 2021; further: potency means the concentration at half of the fitted maximal effect; nearly all actives have a fitted effect of over 55% in size
#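 HEK293 cells carrying firefly luciferase reporters were seeded at 2,500 per well in Opti-MEM and cultured for 24 h. They were then treated with compounds at up to 57.5 uM final for 24 h at 37 degrees C before Dual-Glo luminescence readout.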
# HTT promoter inh = Primary qHTS for Identification of Small Molecule Inhibitors of Huntingtin Promoter Activity; 48,000 tested, 0.93% active; Potency, µM (highest dose often 57.5 µM), for inactives: at the highest dose activity change, negative = inhibition, hits mostly inhibitors; HEK293 HTT promoter firefly luciferase reporter, 24 h; further: potency means the concentration at half of the fitted maximal effect; nearly all actives have a fitted effect of over 50% in size
#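 Firefly luciferase readout (Dual-Glo, 10 min RT) after 24 h, 37 °C compound exposure (final up to 57.5 uM) of HEK293 reporter cells cultured 24 h beforehand; PTC124 at 50 uM final as control inhibitor; activity scaled vehicle 0%, zero RLU -100%.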
# GPR32 ag = qHTS for Agonists of Human Resolvin D1 Receptor DRV1 | CHO-K1 GPR32 beta-arrestin PathHunter luminescence, 90 min; zero percent set by DMSO-only wells | Probable G-protein coupled receptor 32 (Homo sapiens), O75388 | activation, % at 76.9 µM | AID 1346428, 2018 | 48,000 tested, 2.5% active;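 active means activation of at least 60% and not above a set upper limit, about 1 call in 100 departs from these limits; inconclusive means activation of 40% to 60%, or above that upper limit; inactive means activation under 40%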; further: 0% is about no effect
# Target sequence (O75388 whole entry, looked up): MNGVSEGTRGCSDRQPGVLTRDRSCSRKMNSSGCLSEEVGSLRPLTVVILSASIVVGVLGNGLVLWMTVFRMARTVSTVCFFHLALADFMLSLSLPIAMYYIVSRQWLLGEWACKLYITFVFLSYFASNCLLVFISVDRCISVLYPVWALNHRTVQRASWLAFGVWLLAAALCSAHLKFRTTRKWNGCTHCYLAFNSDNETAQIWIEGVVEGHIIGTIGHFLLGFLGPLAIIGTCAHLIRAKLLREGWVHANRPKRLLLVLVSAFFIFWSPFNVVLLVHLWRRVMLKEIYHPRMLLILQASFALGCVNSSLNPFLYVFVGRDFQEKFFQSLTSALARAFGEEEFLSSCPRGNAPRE
#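 Beta-arrestin recruitment read-out: luminescence from complemented beta-Gal in CHO-K1 GPR32 PathHunter cells, measured 1 h after detection reagent at ambient temperature following 90 min compound exposure at 37 °C; DMSO served as basal (EC0) control.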
# Numbers without * were called inactive; u = inconclusive; x = no result given; [ ] = dose if it differs, or a comment. Most compounds without a hit are left out; they make up all but 3.7% or so of the library. Unless noted, the call rests on the fitted dose curve; in most records, active means well fitted curve in the direction sought with a large enough effect; inconclusive means small, poorly fitted or top-dose-only effect, or another doubt; inactive means no such curve, though single readings can be large; an effect the other way counts as inactive or inconclusive.
SMILES,HTT-AS act,HTT promoter inh,GPR32 ag
CCCc1nnc(NC(=O)c2nc(S(=O)(=O)Cc3ccc(C)cc3)ncc2Cl)s1,-30%,-31%,15
Cc1ccc(S(=O)(=O)Cc2nc(-c3ccc(C(=O)NCc4ccccc4)cc3)oc2C)cc1,-38%,u,77*
CCOc1cc(Cl)c(S(=O)(=O)n2cc(C)nc2CC)cc1Cl,-69%,16µM*,15
OCCN1CCN(c2ncnc3c2cnn3-c2cccc(Cl)c2)CC1,u,20%,u
O=C(NCCc1nc2ccccc2n1Cc1ccc(Cl)cc1)c1ccccc1,-38%,-26%,81*
CCOc1c(Cl)cc(CNc2ccc3[nH]c(=O)[nH]c3c2)cc1OC,-41%,-19%,85*
Cc1ccccc1C(=O)Nc1sc2c(c1C(=O)O)CCC(C(C)(C)C)C2 (configuration not stated),-37%,2.8µM*,-1
CCn1ccc2c(OCC(=O)NCc3ccccc3)cccc2c1=O,-10%,-23%,22
Cc1ccc(Cl)cc1NC(=O)CSc1nc(C)c(C)c(C)c1C#N,-12%,5%,115*
CCCCOc1ccc(NC(=O)Cn2nnnc2-c2ccccc2F)cc1,-5%,-5%,-7
O=[N+]([O-])c1cc(-c2nc(-c3ccccc3)no2)ccc1NC1CCCCC1,-14%,-13%,-10
COc1ccc(NC(=O)c2sc3nc4c(cc3c2N)CCCCCC4)cc1Cl,7%[11.5 µM],u,27
C#C[C@]1(O)CC[C@H]2[C@@H]3CCC4=Cc5oncc5C[C@]4(C)[C@H]3CC[C@@]21C,-34%,-18%,33
c1ccc(-n2ncc3c(NC4CCCC4)ncnc32)cc1,u,28%,8
CCN1C(=O)c2ccccc2Sc2ccc(NC(=O)c3ccc(Cl)cc3)cc21,-5%,-15%[11.5 µM],0
COc1ccc(CCCc2nnc(SCC(=O)Nc3cccc(F)c3C)o2)cc1,-20%,-16%,66*
CC(=O)Nc1c(C(=O)Nc2cccc(C)c2)nnn1-c1ccc(C)cc1,18%,17%,119*
Cc1[nH]c2ccccc2c1C1(O)C(=O)N(Cc2ccc(Cl)cc2)c2ccccc21 (configuration not stated),-24%,-21%,-28
CCC(CC)C(=O)Nc1nnc(SCc2cc(=O)c3ccccc3[nH]2)s1,-45%,u,99*
O=C(CCCN1C(=O)C(c2ccccc2)Oc2cccnc21)Nc1ccccc1C(F)(F)F (configuration not stated),-15%,-10%,-7
Cc1ccc(OCC(=O)Nc2nnc(SCc3cc(=O)c4ccccc4[nH]3)s2)cc1C,-13%,7%,34
O=C(CC(c1ccccc1)c1cc(Br)ccc1O)NCC1(c2ccccc2)CCCC1 (configuration not stated),x,x,108*
O=C(NCCCN1CCN(c2ccc(F)cc2)CC1)c1cc2c(s1)-c1ccccc1OC2,-27%,-28%,80*
CS(=O)(=O)N1CCc2cc(C(=O)NCCc3ccccc3)ccc21,3.2µM*,47%,8
COc1ccc(C(=O)N2CCC(C(=O)Nc3ccccc3Cl)CC2)cc1,-24%,-18%,-1
SMILES,HTT-AS act,HTT promoter inh,GPR32 ag
Clc1cccc(-n2ncc3c(NCCC4=CCCCC4)ncnc32)c1,12%,-10%,-7
CCS(=O)(=O)c1ccc(C(=O)N2CCN(c3nc4c(OC)ccc(C)c4s3)CC2)cc1,-37%,u,10
CC(O)C1C(=O)N2C(C(=O)O)=C(SC3CNC(C(=O)N(C)C)C3)C(C)C12 (configuration not stated),-15%,0%,x
CC1(c2ccccc2)CC(C)(C)N(C(=O)c2ccccc2Cl)c2ccccc21 (configuration not stated),-39%,-28%,-1
O=C(NCc1ccncc1)C12C[C@H]3C[C@@H](C1)CC(c1ccc(Cl)cc1)(C3)C2,-16%,-3%,x
Cc1cccc(C)c1NC(=O)CN1C(=O)c2ccccc2Sc2ncccc21,-8%,-7%,0
O=C(C1CCN(c2ncnc3c2nc2n3CCCCC2)CC1)N1CCN(c2cccc(Cl)c2)CC1,-48%,u,-5
Cc1cc(Nc2ccc(C(C)C)cc2)nc(-n2nc(C)cc2C)n1,-18%,u,-5
